BaF3 parental – parental Ba/F3 viability inhibition as JAK2V617F counter-screen. CellTiter-Glo ATP luminescence. inhibition, % at 5.6 µM. hit rate 1.1% among 220,000. AID 1486;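 active = inhibition above a per-campaign cutoff, the mean inhibition of all tested compounds plus 3 SD, cut at about 27% in these data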
KLF5 inh – inhibitors of KLF5 expression; DLD-1 KLF5 promoter-luciferase reporter, luminescence; inhibition, % at 5 µM; hit rate 0.23% among 290,000; AID 1700;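 active = inhibition above a per-plate limit of that plate's mean compound inhibition plus 3 SD, cut at about 60% in these data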;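 also: higher means less KLF5 promoter-driven luciferase light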
Ba/F3 V617F tox – lowers viability of Ba/F3 cells expressing EpoR and JAK2V617F; ATP luminescence; inhibition, % at 5.6 µM; hit rate 1.1% among 220,000; AID 1446;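 active = inhibition above the campaign mean plus 3 SD over all tested compounds, cut at about 24% in these data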;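 also: cytokine-independent growth of Ba/F3 cells driven by EpoR plus mutant JAK2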
aSyn 5UTR inh – 5' untranslated region of α-synuclein, MLPCN primary screen | hit rate 0.82% among 300,000 | inhibition, % (tested at 7.5 µM) | alpha-synuclein 5'UTR reporter, inhibitor activity; in the data active = inhibition above about 60%;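 also: H4 neuroglioblastoma cells stably carrying SNCA 5'UTR luciferase fusion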
APP 5UTR inh – APP translation inhibition; SH-SY5Y APP 5'UTR-luciferase reporter, luminescence; inhibition, % at 2 µM; hit rate 0.82% among 190,000; AID 1285;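 active = inhibition above a set limit, derived from the sample mean plus 3 SD, cut at about 45% in these data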
IEC-6 tox-1 – kills IEC-6 intestinal cells in KLF5 counter-screen | IEC-6 cytotoxicity, luminescence viability | inhibition, % at 5 µM | hit rate 0.78% among 290,000
BaF3 parental 2 – counter-screen for JAK2V617F inhibitors: parental Ba/F3 viability inhibitors. hit rate 31% among 580. inhibition, % at 5.6 µM. shares compounds with Ba/F3 V617F tox. CellTiter-Glo luminescence; cells kept alive by added IL-3;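 active = cell growth inhibition above the hit limit set in the earlier mutant JAK2 cell screen, cut at about 27% in these data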
JAK2V617F confrm – confirmation: loss of viability in JAK2V617F-dependent Ba/F3 cells; shares compounds with Ba/F3 V617F tox; Ba/F3 EpoR-JAK2V617F viability, CellTiter-Glo luminescence; inhibition, % at 5.6 µM; hit rate 66% among 580; AID 1521;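 active = mean inhibition above the hit cutoff derived in the earlier primary screen, cut at about 25% in these data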;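 also: higher means lower luminescence from reduced cell ATP and viability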
KLF5 confirm – confirmation of KLF5 inhibitors; shares compounds with KLF5 inh; DLD-1 KLF5 promoter firefly luciferase reporter, luminescence; hit rate 79% among 610; AID 1834; inhibition, % at 4 µM;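 active = inhibition above a set limit taken from the earlier primary screen, cut at about 63% in these data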
IEC-6 tox-2 – kills rat IEC-6 cells in KLF5 counter-screen | shares compounds with KLF5 inh | IEC-6 rat intestinal cells, viability luminescence | inhibition, % at 4 µM | hit rate 56% among 610 | AID 1905; in the data active = inhibition above about 23%;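 also: cells exposed to compounds for 48 hours before viability read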
IEC-6 cytotox cf – confirmation of cytotoxic compounds in rat IEC-6 intestinal epithelial cells; shares compounds with IEC-6 tox-1; IEC-6 rat intestinal epithelial viability, luminescence; inhibition, % at 5 µM; hit rate 63% among 1,900
Of the large screens only hits and unclear results are named; the others gave an inactive call (follow-up assays come after a bar, where shown); ! = not active in a repeat. An excerpt weighted towards active compounds, which were near 2.1% of everything screened. Rule as the data show it, unless noted: active = inhibition above about 22%; inactive = the rest.

COC(=O)C1=C(c2ccc(S(C)(=O)=O)cc2)C[C@@H]2CC[C@H]1N2C(=O)NCc1ccc(C(F)(F)F)cc1	none (no result: BaF3 parental, KLF5 inh, Ba/F3 V617F tox, APP 5UTR inh, IEC-6 tox-1)
C[C@H]1CCC/C=C/C2C[C@H](O)CC2[C@H](O)/C=C/C(=O)O1 (stereo partly drawn)	KLF5 inh 101, Ba/F3 V617F tox 38, aSyn 5UTR inh 100, APP 5UTR inh 91, IEC-6 tox-1 99 | BaF3 parental 2 107 | JAK2V617F confrm 78 | KLF5 confirm 110 | IEC-6 tox-2 102 | IEC-6 cytotox cf 102
O=C(Nc1ccc(OC(=O)N2CCCC2)cc1)N1CCOCC1	none
Cc1ccc(C2C(=O)NC(=O)NC2=O)cc1	none (no result: BaF3 parental, KLF5 inh, Ba/F3 V617F tox, APP 5UTR inh, IEC-6 tox-1)
Cc1cc(OCC(=O)NCc2ccncc2)c2c3c(c(=O)oc2c1)CCCC3	none (no result: BaF3 parental, Ba/F3 V617F tox, APP 5UTR inh)
CNC(=S)N1CCN(CCN=Cc2c(O)n(-c3ccc(C)cc3)c(=S)[nH]c2=O)CC1	none (no result: BaF3 parental, Ba/F3 V617F tox, APP 5UTR inh)
COc1cc2c(c(OC)c1OC)-c1ccc(O)c(=O)cc1C(NC(C)=O)CC2 (stereo not drawn)	KLF5 inh 73, aSyn 5UTR inh 90, IEC-6 tox-1 94 (no result: BaF3 parental, Ba/F3 V617F tox, APP 5UTR inh) | KLF5 confirm 89 | IEC-6 tox-2 91 | IEC-6 cytotox cf 83
C#CCOc1cc(C2C3=C(COC3=O)Nc3cc4c(cc32)OCO4)ccc1OC (stereo not drawn)	aSyn 5UTR inh 78, APP 5UTR inh 92, IEC-6 tox-1 78 | IEC-6 cytotox cf 57
CCn1nc(-c2ccccc2)nc2c(=O)n(C)c(=O)nc1-2	IEC-6 tox-1 99 | IEC-6 cytotox cf 60
Cc1ccc2c(c1)N(C(=O)CCC(=O)N1CCC3(CC1)OCCO3)CCO2	none (no result: BaF3 parental, Ba/F3 V617F tox, APP 5UTR inh)
O=C(Nc1ccccc1)N1CCC2(CC1)OCCO2	Ba/F3 V617F tox 30 | BaF3 parental 2 inactive | JAK2V617F confrm inactive
CC1(C)C[C@H]2C=C(C=O)[C@]3(C=O)C[C@]3(C)[C@H]2C1	Ba/F3 V617F tox 63, aSyn 5UTR inh 117, APP 5UTR inh 96 | BaF3 parental 2 103 | JAK2V617F confrm 100
c1ccc2[nH]c(CCNC3CCCCC3)nc2c1	Ba/F3 V617F tox 49 | BaF3 parental 2 inactive | JAK2V617F confrm inactive
Cc1nc2c(=O)n(C)c(=O)nc-2n(C)n1	BaF3 parental 101, KLF5 inh 105, Ba/F3 V617F tox 99, aSyn 5UTR inh 115, IEC-6 tox-1 102 | KLF5 confirm 115 | IEC-6 tox-2 96 | IEC-6 cytotox cf 96
c1ccc(C(OCCN2CCN(c3ncccn3)CC2)c2ccccc2)cc1	none (no result: BaF3 parental, KLF5 inh, Ba/F3 V617F tox, APP 5UTR inh, IEC-6 tox-1)
CC1CCC/C=C/C2CC(O)CC2C(O)/C=C/C(=O)O1 (stereo not drawn)	KLF5 inh 94, Ba/F3 V617F tox 62, aSyn 5UTR inh 133, APP 5UTR inh 94, IEC-6 tox-1 101 | BaF3 parental 2 103 | JAK2V617F confrm 67 | KLF5 confirm 110 | IEC-6 tox-2 102 | IEC-6 cytotox cf 100
O=C(O)c1[nH]c(=O)[nH]c(=O)c1F	Ba/F3 V617F tox 64 (no result: APP 5UTR inh) | BaF3 parental 2 inactive | JAK2V617F confrm 67
C/C(=C\c1ccc(N(C)C)cc1)[N+](=O)[O-]	Ba/F3 V617F tox 32 | BaF3 parental 2 inactive | JAK2V617F confrm 74
C[C@H]1CCC[C@@H](O)CCC/C=C/c2cc(O)cc(O)c2C(=O)O1	none
c1cncc(C2Nc3cccc4cccc(c34)N2)c1	IEC-6 tox-1 38! (no result: APP 5UTR inh) | IEC-6 cytotox cf inactive
CC(C)(C)c1ccc(CSc2cnn(C(C)(C)C)c(=O)c2Cl)cc1	aSyn 5UTR inh 101, IEC-6 tox-1 30 (no result: BaF3 parental, Ba/F3 V617F tox, APP 5UTR inh) | IEC-6 cytotox cf inactive
CNCC(O)c1cc(OCc2ccccc2)c(OCc2ccccc2)cc1F (stereo not drawn)	none (no result: BaF3 parental, KLF5 inh, Ba/F3 V617F tox, APP 5UTR inh, IEC-6 tox-1)
CC(=O)c1cccc(NC(=O)N2C[C@H]3C[C@@H](C2)c2cccc(=O)n2C3)c1	none (no result: BaF3 parental, Ba/F3 V617F tox, APP 5UTR inh)
Cn1c(O)c(Cc2cccc(Cl)c2Cl)c(=O)n(C)c1=O	none (no result: BaF3 parental, Ba/F3 V617F tox, APP 5UTR inh)
CCN(CC)C(=O)c1ccc(NC(=O)c2ccc(-n3cncn3)c([N+](=O)[O-])c2)cc1	none (no result: BaF3 parental, KLF5 inh, Ba/F3 V617F tox, APP 5UTR inh, IEC-6 tox-1)

Source: PubChem BioAssay
